# From PubChem BioAssay
# PAX8 inh HTS – lowers PAX8-driven luciferase in RMG-I cells; RMG-I TPO-luciferase reporter, SteadyGlo, 24 h; inhibition, % at 12.6 µM; actives 1.2% (n = 360,000); AID 652154;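 active = mean replicate inhibition at least 60% with every replicate also reaching 60%; inconclusive = only one of the two criteria is met; inactive = mean below 60% and not all replicates reaching 60%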;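 note: luciferase light reporting Pax8 driven TPO promoter activity; plate controls were median of neutral control wells for no effect and mitoxantrone controls for full effect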
# Shn3 inh set2 – reduces Shn3 3'UTR luciferase signal in osteoblasts; inhibition, % at 12.5 µM; Clone20 osteoblast Shn3 3'UTR firefly luciferase, 24 h; actives 0.52% (n = 360,000);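 active = mean inhibition of at least 75% with every replicate also reaching 75%; inconclusive = mean inhibition at least 75% but some replicate below; inactive = mean inhibition below 75%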;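 note: 0% = median of neutral control wells and 100% = pilot-screen positive control compound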
# EBV LMP1 NFkB – reduces LMP1-driven NF-kappaB luciferase signal | LMP1-induced NF-kappaB luciferase reporter cells, luminescence | inhibition, % at 12.5 µM | actives 0.69% (n = 350,000) | AID 504558; in the data active = inhibition above about 41%; inconclusive = no clear call, values can overlap the other calls;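 note: 0% = neutral control wells and 100% = reference inhibitor control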
# NSD2 inh – NSD2 (human) methyltransferase inhibition; O96028; NSD2 peptide methylation, AlphaScreen, 120 min; inhibition, % at 12.5 µM; actives 0.54% (n = 310,000); in the data active = inhibition above about 50%
# Glyco luc inh – N-linked glycosylation inhibition; reporter increase, % at 12.5 µM; AID 588692; D54 ERlucT glycosylation luciferase reporter, 24 h; percent of 100 nM tunicamycin response; actives 0.23% (n = 360,000);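 active = mean luciferase reporter signal, scaled so untreated is 0 and the glycosylation-blocking control 100, at or above a set limit in every replicate; inconclusive = mean reaches the limit but not every replicate does; inactive = mean below the limit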;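 note: luciferase carries N-glycosylation sites so blocking glycosylation raises the light; 0% = median of neutral control wells and 100% = median of 100 nM tunicamycin wells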
# HIV Env fusion – HIV envelope-mediated fusion inhibition; HeLa-JRFL Env/CEM21 cell fusion, luciferase; inhibition, % at 12.3 µM; actives 1.1% (n = 360,000);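 active = mean replicate inhibition score of at least 50 and every replicate individually at or above 50; inconclusive = only one of the two criteria met; inactive = mean below 50 and not all replicates reaching 50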;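 note: 0% = plate neutral controls and 100% = maraviroc near 300 nM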
# Numbers without * were called inactive; i = inactive; ? = inconclusive; / = no result shown; [ ] = another dose, or the depositor's remark. Rows were chosen to be rich in hits. Some 2.8% of all compounds tested hit in one or more screens of this group.
SMILES,PAX8 inh HTS,Shn3 inh set2,EBV LMP1 NFkB,NSD2 inh,Glyco luc inh,HIV Env fusion
CCN(CC)C(=O)[C@H]1C[C@H](CC(=O)NC/C=C(\C)CCC=C(C)C)C(=O)N2CCc3c([nH]c4cc(CCC(=O)N(C)C)ccc34)[C@]12C,/,90*,0,/,-1,/
CCCN1C(=O)c2ccccc2NC1c1ccc(Cl)c(Cl)c1 (stereo not drawn),4,-1,8,-7,-3,32
CC(C)CC#Cc1ccc2c(c1)O[C@@H](CN(C)S(=O)(=O)c1ccc(F)cc1)[C@@H](C)CN([C@@H](C)CO)S2(=O)=O,95*,/,/,/,/,44[16.7 µM]
Cc1cc(NCCCCCCCNc2cc(C)nc3cc([N+](=O)[O-])ccc23)c2ccc([N+](=O)[O-])cc2n1,33,86*,79*,2,-19,0
C[C@H]1CN([C@@H](C)CO)C(=O)Cc2cc(NC(=O)Nc3ccc(C(F)(F)F)cc3)ccc2O[C@H]1CN(C)C(=O)NC1CCCCC1,78*,/,/,/,/,-7[16.7 µM]
C[C@H](O)C#Cc1cnc2c(c1)C(=O)N([C@H](C)CO)C[C@@H](C)[C@H](CN(C)C(=O)c1ccccc1)O2,/,/,/,/,/,3[16.7 µM]
O=C(CCCN1C(=O)/C(=C/c2ccccc2OC(F)F)SC1=S)Nc1cccnc1,98*,-16,23,-3,2,9
COc1ccc(S(=O)(=O)Nc2ccc3c(c2)CC(=O)N([C@@H](C)CO)C[C@H](C)[C@H](CN(C)C(=O)Nc2cccc4ccccc24)O3)cc1,5,/,/,/,/,-4[16.7 µM]
Cc1cc(Cl)ccc1OCCCC(=O)NO,/,-53,26,0,81*,/
COCCNC(=O)C[C@@H]1C=C[C@H](NC(=O)NC2CCCC2)[C@@H](CO)O1,-6,/,/,/,/,-77[16.7 µM]
Cc1[nH]c2ccccc2c1/C=C/C(=O)c1ccccc1,-9,-16,-7,24,5,i
C[C@H]1CCCCO[C@H](CN(C)C(=O)Nc2ccc(C(F)(F)F)cc2)[C@@H](C)CN([C@@H](C)CO)C(=O)c2cc(NC(=O)c3ccncc3)ccc2O1,93*,/,/,/,/,56*[16.7 µM]
COCC(=O)N(C)C[C@H]1Oc2cc(C#CCC3CCCC3)ccc2S(=O)(=O)N([C@@H](C)CO)C[C@@H]1C,73*,/,/,/,/,3[16.7 µM]
Cc1ccc(S(=O)(=O)N(C)C[C@@H]2Oc3ccc(NC(=O)C4CC4)cc3CC(=O)N([C@@H](C)CO)C[C@H]2C)cc1,-8,/,/,/,/,/
C[C@H]1CN([C@@H](C)CO)C(=O)c2cccc(NC(=O)CCCCCC(=O)Nc3ccccc3N)c2O[C@@H]1CN(C)Cc1ccc(-c2ccccc2)cc1,37,/,/,/,/,/
COc1ccc(-c2nc(-c3ccccn3)ncc2S(C)(=O)=O)cc1,11,14,4,-3,-1,-3
C[C@@H]1CCCCO[C@H](CN(C)C(=O)Nc2ccc3c(c2)OCO3)[C@H](C)CN([C@@H](C)CO)C(=O)c2cc(NC(=O)CCCN(C)C)ccc2O1,-3,/,/,/,/,-12[16.7 µM]
CN1CCN(CC(=O)c2cc(C(C)(C)C)c(O)c(C(C)(C)C)c2)CC1,-4,-4,86*,2,2,21
Cc1ccc(S(=O)(=O)N(C)C[C@@H]2OCCCC[C@H](C)Oc3ccc(NC(=O)Nc4ccc(C(F)(F)F)cc4)cc3C(=O)N([C@H](C)CO)C[C@H]2C)cc1,61*,/,/,/,/,45[16.7 µM]
O=C(C[C@@H]1C=C[C@H](NC(=O)c2cccc(F)c2)[C@@H](CO)O1)NCCN1CCCC1,-1,/,/,/,/,-7[16.7 µM]
Cc1c(CNCCc2ccc(Cl)cc2)c(C(=O)O)c(C)n1Cc1ccccc1,-6,8,-2,6,-2,14
CC(=O)OCC(=O)[C@@]1(O)CC[C@H]2[C@@H]3CCC4=CC(=O)CC[C@]4(C)[C@H]3C(=O)C[C@@]21C,-12,88*,-2,/,1,5
CO[C@@H]1CN(C)C(=O)c2cc(NC(=O)Nc3ccc4c(c3)OCO4)ccc2OC[C@@H](C)N(C(C)=O)C[C@H]1C,-26,/,/,/,/,6[16.7 µM]
COc1ccc(-c2nc(CS(=O)CC(=O)NCc3ccc(Cl)cc3)c(C)o2)cc1 (stereo not drawn),7,10,44*,/,2,4
O=C(c1cc(COc2cccc3cnccc23)on1)N1CCCC(CCCO)C1 (stereo not drawn),14,84,31,-1,-4,57*
SMILES,PAX8 inh HTS,Shn3 inh set2,EBV LMP1 NFkB,NSD2 inh,Glyco luc inh,HIV Env fusion
C[C@@H]1CCCCO[C@H](CN(C)Cc2ccncc2)[C@H](C)CN([C@H](C)CO)C(=O)c2cc(NC(=O)Nc3cccc4ccccc34)ccc2O1,/,/,/,/,/,-30[16.7 µM]
CN(C)CCCNc1ncnc2scc(-c3ccccc3)c12,2,12,14,9,2,-2
CC(=NNc1nc2ccccc2s1)c1ccncn1,0,88*,68*,6,-14,-30
COc1cccc(-c2ccc3c(c2)[C@@H]2[C@@H](CCN2C(=O)c2ccccc2F)[C@H](CO)N3C)c1,72*,/,/,/,/,/
CO[C@@H]1CN(C)C(=O)c2ccc(NC(=O)C3CC3)cc2OC[C@H](C)N(CC2CCCC2)C[C@H]1C,19,/,/,/,/,/
CC(C)c1ccc(C2C3=C(COC3=O)Nc3cc4c(cc32)OCO4)cc1 (stereo not drawn),79*,34,-1,3,13,-6
Cc1ccc(S(=O)(=O)Nc2cccc3cccnc23)cc1,?,27,-8,-2,-13,1
C[C@H]1CN([C@@H](C)CO)C(=O)CCCn2cc(nn2)CO[C@H]1CN(C)S(=O)(=O)c1ccccc1F,/,/,/,/,/,2[16.7 µM]
O=C(C[C@@H]1C[C@H]2c3cc(NC(=O)NC4CCCCC4)ccc3O[C@H]2[C@@H](CO)O1)NCc1ccncc1,-1,/,/,/,/,61*[16.7 µM]
COc1cccc(C(=O)O/N=C(\N)c2ccccn2)c1,25,39,68*,2,-17,39
O=[N+]([O-])c1ccccc1Nc1c2ccccc2nc2ccccc12,12,42,12,-4,-3,62*
Cc1ccc(-c2cnc3c(c2)C(=O)N([C@@H](C)CO)C[C@@H](C)[C@H](CN(C)C(=O)c2ccc(F)cc2)O3)cc1,/,/,/,/,/,-6[16.7 µM]
OCCCNC(=S)Nc1ccc2nccnc2c1,-17,-21,-5,33,1,8
C[C@H]1CN([C@@H](C)CO)C(=O)c2cccc(NS(=O)(=O)c3cccs3)c2O[C@@H]1CN(C)C,2,/,/,/,/,/
C[C@@H]1CCCCO[C@H](CN(C)S(=O)(=O)c2ccc(F)cc2)[C@@H](C)CN([C@@H](C)CO)C(=O)c2cc(NC(=O)Nc3ccc(F)cc3)ccc2O1,62*,/,/,/,/,23[16.7 µM]
CN(Cc1ccccc1)C(=O)c1ccc(Nc2nc(C(N)Cc3ccc(C(F)(F)F)cc3)cs2)nc1 (stereo not drawn),87*,25,/,-2,-3,1
Oc1c(CN2CCN(c3ccccc3)CC2)cc(Br)c2cccnc12,85*,92*,59*,0,-13,-52
COc1ccc(-n2nc([N+](=O)[O-])c(=NCc3cccnc3)n2O)cc1,146*,-9,-2,-1,4,/
CC(=C/c1ccccc1)/C=N/NC(=O)c1nnn(-c2nonc2N)c1CN1CCC(C)CC1,39,7,0,-1,-5,22
Cc1ccc(NC(=O)C(=O)Nc2ccccn2)cc1,2,13,56*,0,-20,2
CCOC(=O)[C@H]1[C@H]2COc3ccc(OC)cc3[C@@H]2N2C(=O)c3cc(OC)c(OC)cc3NC(=O)[C@@]12C,-8,3,-56,/,31*,6
O=C(CC1SC(=Nc2ccc(OC(F)F)cc2)N(CCN2CCOCC2)C1=O)Nc1ccc(F)cc1F (stereo not drawn),15,-3,8,-4,1,-9
N#CCCn1cc(C(=O)Nc2ccc(C(=O)O)cc2)c(-c2cccc(Br)c2)n1,11,15,7,0,1,12
COc1ccc(CN2CCC(C(=O)Nc3ccc(Oc4cccnc4)cc3)CC2)c(C)c1C,41,86*,-7,-2,-5,-7
